This is part of a sample that, as a whole, favours compounds with a hit. Of some 79,000 tested, about 15% had one in any assay. Calls of active or inactive are those of the source. Rule as the data show it: active = growth inhibition above about 70%; inactive = the rest.
Tests used:
[1] = NCI Yeast Anticancer Drug Screen. Data for the rad52 strain (AID 147);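 also: 0% = growth of vehicle-treated control cultures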; settings: S. cerevisiae rad52 mutant growth inhibition, hits give high values
Method in brief: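 Read-out: growth inhibition versus vehicle-treated controls. Cells were a DNA repair-deficient yeast strain treated with compounds.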

[2] = NCI Yeast Anticancer Drug Screen. Data for the wt1 strain (AID 149);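 also: 0% = growth of vehicle-treated wt1 cultures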; settings: S. cerevisiae wt1 strain (SPY 50644) growth inhibition, hits give high values
Method in brief: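 Vehicle-normalised growth inhibition; strain wt1; compound exposure.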

[3] = NCI Yeast Anticancer Drug Screen. Data for the rad50 strain (AID 155);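 also: 0% = growth of vehicle-only cultures of the same strain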; settings: S. cerevisiae rad50 strain growth inhibition, hits give high values
Method in brief: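 A DNA repair-deficient yeast mutant serves as the test organism; compound-induced growth inhibition is calculated against vehicle-treated cells.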

[4] = NCI Yeast Anticancer Drug Screen. Data for the mec2-1 strain (AID 157); settings: S. cerevisiae mec2-1 strain, hits give high values
Method in brief: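 Yeast mec2-1 mutant treated with compound. Readout: growth inhibition vs vehicle controls.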

[5] = NCI Yeast Anticancer Drug Screen. Data for the rad14 strain (AID 159);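 also: 0% = growth of vehicle-treated control cultures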; settings: S. cerevisiae rad14 strain growth inhibition, hits give high values
Method in brief: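 Vehicle-treated cultures served as the baseline for growth inhibition of a DNA repair-mutant yeast strain exposed to each compound.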

[6] = NCI Yeast Anticancer Drug Screen. Data for the CLN2oe strain (AID 163);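 also: 0% = growth of vehicle-only control cultures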; settings: S. cerevisiae CLN2oe strain, hits give high values
Method in brief: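 Read-out: yeast growth inhibition, expressed relative to vehicle-only controls. The strain bears an engineered cell-cycle alteration.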

[7] = NCI Yeast Anticancer Drug Screen. Data for the cln2 rad14 strain (AID 165);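 also: 0% = growth equal to vehicle treated cultures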; settings: S. cerevisiae cln2 rad14 strain, hits give high values
Method in brief: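 cln2 rad14 yeast strain; compound exposure; growth inhibition read vs vehicle controls.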

[8] = NCI Yeast Anticancer Drug Screen. Data for the bub3 strain (AID 167); settings: S. cerevisiae bub3 mutant strain, hits give high values
Method in brief: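 Inhibition values come from growth of compound-treated mutant yeast normalised to vehicle-treated controls.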

[9] = NCI Yeast Anticancer Drug Screen. Data for the wt2 strain (AID 169);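 also: 0% = growth of vehicle-treated yeast cultures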; settings: S. cerevisiae wt2 strain growth inhibition, hits give high values
Method in brief: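 Read-out: growth inhibition versus vehicle-treated control cultures after compound exposure of the yeast strain.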

[10] = NCI Yeast Anticancer Drug Screen. Data for the mlh1 strain (AID 171);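 also: 0% = growth of vehicle-treated control cultures of the same strain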; settings: S. cerevisiae mlh1 strain growth inhibition, hits give high values
Method in brief: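 Read-out: growth inhibition versus vehicle controls. Strain: engineered yeast with a defined DNA repair or cell cycle defect, compound-treated.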

[11] = NCI Yeast Anticancer Drug Screen. Data for the sgs1 strain (AID 173);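 also: 0% = growth of vehicle-only control cultures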; settings: S. cerevisiae sgs1 mutant, hits give high values
Method in brief: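 Read-out: yeast growth inhibition relative to vehicle controls, following compound exposure of a strain with a defined DNA repair/cell cycle alteration.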

[12] = NCI Yeast Anticancer Drug Screen. Data for the mlh1 rad18 strain (AID 175); settings: S. cerevisiae mlh1 rad18 strain growth inhibition, hits give high values
Method in brief: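 Yeast w/ defined DNA-repair lesions; compound exposure; growth vs vehicle controls → % inhibition.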

[13] = NCI Yeast Anticancer Drug Screen. Data for the rad18 strain (AID 177); settings: S. cerevisiae rad18 mutant growth inhibition, hits give high values
Method in brief: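 Readout: growth inhibition vs vehicle controls. Cells: genetically altered yeast strain, DNA repair defect.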

[14] = NCI Yeast Anticancer Drug Screen. Data for the rad50EPP+ strain (AID 151);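 also: 0% = growth of vehicle-treated control cultures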; settings: S. cerevisiae rad50 mutant strain, hits give high values
Method in brief: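 Growth inhibition read against vehicle controls in rad50EPP+ yeast, a strain altered in DNA damage repair, after compound exposure.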

[15] = NCI Yeast Anticancer Drug Screen. Data for the mgt1 strain (AID 153); settings: S. cerevisiae mgt1 mutant growth inhibition, hits give high values
Method in brief: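 mgt1 yeast grown with test compound; read-out is growth inhibition versus vehicle-treated cultures.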

[16] = NCI Yeast Anticancer Drug Screen. Data for the sgs1 mgt1 strain (AID 161);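 also: 0% = growth of cultures given vehicle only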; settings: S. cerevisiae sgs1 mgt1 strain, hits give high values
Method in brief: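 Inhibition of yeast growth, normalised to vehicle-treated controls, is reported for a strain bearing genetic alterations in DNA damage repair.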

[17] = at 5.0 µM (retest, dose inferred, filed as 0.5)
[18] = at 50.0 µM (retest, dose inferred, filed as 5.0)

Measured: growth inhibition

Cc1cc(NCCCN(C)C)c2ccc3c(ccc4c(NCCCN(C)C)cc(C)nc43)c2n1
inactive: [1]; at 1.2 µM 6% | [1]; at 3.7 µM 21% | [1]; at 11.0 µM 17% | [1]; at 33.0 µM 19% | [1]; at 100.0 µM 47% | [2]; at 1.2 µM 22% | [2]; at 3.7 µM 18% | [2]; at 11.0 µM 15% | [2]; at 33.0 µM 9% | [2]; at 100.0 µM 27% | [3]; at 1.2 µM 21% | [3]; at 3.7 µM 17% | [3]; [17] 11% | [3]; at 11.0 µM 17% | [3]; at 33.0 µM 21% | [3]; at 50.0 µM 55.9% | [3]; at 100.0 µM 59% | [4]; at 1.2 µM 7% | [4]; at 3.7 µM 15% | [4]; [17] 5% | [4]; at 11.0 µM 11% | [4]; at 33.0 µM 12% | [4]; [18] 31% | [4]; at 50.0 µM 25.6% | [4]; at 100.0 µM 35% | [5]; at 1.2 µM 2% | [5]; at 3.7 µM 3% | [5]; at 11.0 µM 15% | [5]; at 33.0 µM 22% | [5]; at 100.0 µM 58% | [6]; at 1.2 µM -7% | [6]; at 3.7 µM -4% | [6]; at 11.0 µM -1% | [6]; at 33.0 µM 17% | [6]; at 100.0 µM 52% | [7]; [17] 8% | [7]; [18] 57% | [7]; at 50.0 µM 19.1% | [8]; at 1.2 µM 1% | [8]; at 3.7 µM 11% | [8]; [17] 1% | [8]; at 11.0 µM 9% | [8]; at 33.0 µM 5% | [8]; [18] 31% | [8]; at 50.0 µM 11.3% | [8]; at 100.0 µM 22% | [9]; at 1.2 µM -57% | [9]; at 3.7 µM -39% | [9]; at 11.0 µM -63% | [9]; at 33.0 µM -40% | [9]; at 100.0 µM 25% | [10]; at 1.2 µM 15% | [10]; at 3.7 µM 18% | [10]; at 11.0 µM 23% | [10]; at 33.0 µM 25% | [10]; at 100.0 µM 37% | [11]; at 1.2 µM 3% | [11]; at 3.7 µM 10% | [11]; at 11.0 µM 7% | [11]; at 33.0 µM 8% | [11]; at 100.0 µM 46% | [12]; [17] 10% | [12]; at 50.0 µM 9.8% | [13]; at 1.2 µM 10% | [13]; at 3.7 µM 4% | [13]; at 11.0 µM 2% | [13]; at 33.0 µM -8% | [13]; at 100.0 µM 34%
active: [3]; [18] 90% | [12]; [18] 85%

O=C1c2ccccc2-c2ccc(NC(=O)C3CCCCC3C(=O)O)cc21 (stereo not drawn)
active: [15]; at 100.0 µM 72% | [5]; at 100.0 µM 86% | [8]; at 11.0 µM 72% | [8]; at 33.0 µM 80% | [8]; [18] 78% | [8]; at 50.0 µM 90.5% | [8]; at 100.0 µM 90% | [9]; at 100.0 µM 80% | [10]; at 100.0 µM 77% | [11]; at 100.0 µM 85%
inactive: [2]; at 1.2 µM 0% | [2]; at 3.7 µM -2% | [2]; at 11.0 µM -1% | [2]; at 33.0 µM 7% | [2]; at 100.0 µM 40% | [14]; at 1.2 µM 4% | [14]; at 3.7 µM 15% | [14]; at 11.0 µM 22% | [14]; at 33.0 µM 34% | [14]; at 100.0 µM 55% | [15]; at 1.2 µM -2% | [15]; at 3.7 µM -2% | [15]; at 11.0 µM -3% | [15]; at 33.0 µM 13% | [3]; at 1.2 µM 4% | [3]; at 3.7 µM 5% | [3]; [17] 3% | [3]; at 11.0 µM 10% | [3]; at 33.0 µM 24% | [3]; [18] 22% | [3]; at 50.0 µM 43.1% | [3]; at 100.0 µM 64% | [4]; at 1.2 µM 4% | [4]; at 3.7 µM 6% | [4]; [17] 18% | [4]; at 11.0 µM 5% | [4]; at 33.0 µM 18% | [4]; [18] 15% | [4]; at 50.0 µM 42.6% | [4]; at 100.0 µM 67% | [5]; at 1.2 µM -2% | [5]; at 3.7 µM -12% | [5]; at 11.0 µM -2% | [5]; at 33.0 µM 1% | [16]; [17] -2% | [16]; [18] 7% | [16]; at 50.0 µM 42.3% | [6]; at 1.2 µM -9% | [6]; at 3.7 µM -5% | [6]; at 11.0 µM -10% | [6]; at 33.0 µM -2% | [6]; at 100.0 µM 40% | [7]; [17] -20% | [7]; [18] -58% | [7]; at 50.0 µM 12.7% | [8]; at 1.2 µM 44% | [8]; at 3.7 µM 55% | [8]; [17] 6% | [9]; at 1.2 µM 0% | [9]; at 3.7 µM -1% | [9]; at 11.0 µM 1% | [9]; at 33.0 µM 24% | [10]; at 1.2 µM 7% | [10]; at 3.7 µM 3% | [10]; at 11.0 µM 4% | [10]; at 33.0 µM 1% | [11]; at 1.2 µM 3% | [11]; at 3.7 µM 7% | [11]; at 11.0 µM 15% | [11]; at 33.0 µM 41% | [12]; [17] -7% | [12]; [18] 34% | [12]; at 50.0 µM 41.2%
